{"source": "PubChem BioAssay (NCATS)", "key": {"[1]": {"molecular_target": "Cellular tumor antigen p53 (Homo sapiens) (UniProt P04637)", "sequence (P04637 whole entry, looked up)": "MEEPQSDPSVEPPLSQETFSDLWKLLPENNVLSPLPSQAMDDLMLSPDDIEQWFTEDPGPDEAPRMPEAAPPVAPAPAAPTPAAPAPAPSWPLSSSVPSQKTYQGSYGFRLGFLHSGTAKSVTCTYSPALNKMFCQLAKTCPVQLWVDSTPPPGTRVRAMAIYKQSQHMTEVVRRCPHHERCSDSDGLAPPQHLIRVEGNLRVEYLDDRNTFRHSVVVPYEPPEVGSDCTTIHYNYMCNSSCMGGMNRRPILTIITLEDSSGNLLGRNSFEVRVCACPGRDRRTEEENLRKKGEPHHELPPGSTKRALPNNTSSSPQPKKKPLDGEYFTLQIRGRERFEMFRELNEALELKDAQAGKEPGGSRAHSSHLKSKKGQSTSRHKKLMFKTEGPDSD", "test": "Primary qHTS for small molecule compounds that upregulate eGFP-tagged delta133p53alpha (in N-terminal) cells. (AID 2060322); further: nearly all actives have a fitted effect of over 75% in size; further: potency means the concentration at half of the fitted maximal effect; on activation: series mostly up to about 56 µM", "conditions": "NCI-H358 eGFP-delta133p53alpha fluorescence, 24 h; activation: hits give high values", "in_short": "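NCI-H358 cells pre-induced 24 h with 10 ng/ml doxycycline to express N-terminal eGFP-delta133p53alpha, then dosed 24 h at 37C without doxycycline; fixed, Hoechst-stained, GFP intensity by laser scanning cytometry, normalized to DMSO (0%) and 57.5 uM 5-azacytidine (100%).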"}, "[2]": {"molecular_target": "Aldehyde dehydrogenase, mitochondrial (Homo sapiens) (UniProt P05091)", "test": "qHTS for Inhibitors of the Aldehyde Dehydrogenase Family (ALDH2) Primary screen (AID 2061308); further: nearly all actives have a fitted effect of over 55% in size"}, "[3]": {"molecular_target": "Retinaldehyde dehydrogenase 3 (Homo sapiens) (UniProt P47895)", "test": "qHTS for Inhibitors of the Aldehyde Dehydrogenase Family (ALDH1A3) Primary screen (AID 2061315)"}}, "note": "“And” between values parts separate entries of the source, which are not always exact repeats. Equal values may be shown once. Inconclusive results are not listed. A call without a number means that no potency is given here. Unmarked numbers belong to inactive results. The source made the active and inactive calls. The call rests on the fitted dose curve; in most records, active means well fitted curve in the direction sought with a large enough effect; inconclusive means small, poorly fitted or top-dose-only effect, or another doubt; inactive means no such curve, though single readings can be large; an effect the other way counts as inactive or inconclusive."}
{"molecule": "CC1CCCC(=O)CCC/C=C/c2cc(O)cc(O)c2C(=O)O1", "note": "(centres undefined)", "values": [{"measurement": "activation", "setting": "[1]", "value": 7.14, "unit": "%"}, {"measurement": "Potency", "setting": "[2]", "value": "inactive"}, {"measurement": "Potency", "setting": "[3]", "value": "inactive"}]}
{"molecule": "COc1ccc2c3c4n(c2c1)[C@@H](C=C(C)C)OOC(C)(C)C[C@@H]4N1C(=O)[C@@H]2CCCN2C(=O)[C@]1(O)[C@H]3OCC=C(C)C", "values": [{"measurement": "activation", "setting": "[1]", "value": 15.3, "unit": "%"}, {"measurement": "Potency", "setting": "[2]", "value": "inactive"}, {"measurement": "Potency", "setting": "[3]", "value": "inactive"}]}
{"molecule": "CN1C[C@@H]2CN(c3ccc(-c4ccccc4)nn3)C[C@@H]2C1", "values": [{"measurement": "activation", "setting": "[1]", "value": 14.3, "unit": "%"}, {"measurement": "Potency", "setting": "[2]", "value": "inactive"}, {"measurement": "Potency", "setting": "[3]", "value": "inactive"}]}
{"molecule": "CCC1NC(=O)C2C(Cl)C(Cl)CN2C(=O)C(C(C)O)NC(=O)CC(c2ccccc2)NC(=O)C(CO)NC1=O", "note": "(centres undefined)", "values": [{"measurement": "activation", "setting": "[1]", "value": 8.93, "unit": "%"}, {"measurement": "Potency", "setting": "[2]", "value": "inactive"}, {"measurement": "Potency", "setting": "[3]", "value": "inactive"}]}
{"molecule": "CC[C@@H]1/C=C/C=C/C[C@H](C)C(O)[C@](C)(O)C(=O)[C@H](C)C(O)[C@H](C)C(=O)[C@H](C)[C@@H](O)[C@H](C)/C=C/C(=O)O[C@H]2[C@@H](C)[C@@H](CC1)O[C@]1(O[C@H](C[C@H](C)O)[C@H](C)CC1=O)[C@@H]2C", "note": "(some centres undefined)", "values": [{"measurement": "activation", "setting": "[1]", "value": -12.2, "unit": "%"}, {"measurement": "Potency", "setting": "[2]", "value": "inactive"}, {"measurement": "Potency", "setting": "[3]", "value": "inactive"}]}
{"molecule": "CCC(C)(O)C1(C(=O)O)COC(=O)C1", "note": "(centres undefined)", "values": [{"measurement": "activation", "setting": "[1]", "value": 6.25, "unit": "%"}, {"measurement": "Potency", "setting": "[2]", "value": "inactive"}, {"measurement": "Potency", "setting": "[3]", "value": "inactive"}]}
{"molecule": "CC[C@@]1(O)C(=O)OCc2c1cc1n(c2=O)Cc2cc3c(OC)cccc3nc2-1", "values": [{"measurement": "Potency", "setting": "[1]", "value": "6.59 µM (active)"}, {"measurement": "Potency", "setting": "[2]", "value": "inactive"}, {"measurement": "Potency", "setting": "[3]", "value": "inactive"}]}
{"molecule": "CC(=O)O[C@H]1C[C@@H](OC(C)=O)C(C)(C)C2C[C@@H](O)[C@]3(C)C(CC[C@@]4(C)[C@H](C5=CC(=O)OC5O)C[C@H]5O[C@]543)[C@]21C", "note": "(some centres undefined)", "values": [{"measurement": "activation", "setting": "[1]", "value": -6.87, "unit": "%"}, {"measurement": "Potency", "setting": "[2]", "value": "inactive"}, {"measurement": "Potency", "setting": "[3]", "value": "inactive"}]}
{"molecule": "C[C@]12CC[C@H](O)C[C@@H]1CC[C@@H]1[C@@H]2CC[C@]2(C)C(=O)CC[C@@H]12", "values": [{"measurement": "activation", "setting": "[1]", "value": 6.33, "unit": "%"}, {"measurement": "Potency", "setting": "[2]", "value": "inactive"}, {"measurement": "Potency", "setting": "[3]", "value": "inactive"}]}
{"molecule": "CC(N[C@H]1C[C@H]1c1ccccc1)c1ccc2c(c1)OCCO2", "note": "(some centres undefined)", "values": [{"measurement": "activation", "setting": "[1]", "value": "-13.9% and -18.6%"}, {"measurement": "Potency", "setting": "[2]", "value": "inactive"}, {"measurement": "Potency", "setting": "[3]", "value": "inactive"}]}
{"molecule": "CC[C@H]1C[C@H]2[C@@H]3CCC4=CC(=O)CC[C@@H]4[C@H]3CC[C@]2(C)[C@H]1O", "values": [{"measurement": "activation", "setting": "[1]", "value": 5.67, "unit": "%"}, {"measurement": "Potency", "setting": "[2]", "value": "inactive"}, {"measurement": "Potency", "setting": "[3]", "value": "inactive"}]}
{"molecule": "CC(C)(O)[C@H]1O[C@H]2CC[C@@]3(C)[C@@](O)(CC[C@H]4Cc5c([nH]c6ccccc56)[C@@]43C)C2=CC1=O", "values": [{"measurement": "activation", "setting": "[1]", "value": 3.82, "unit": "%"}, {"measurement": "Potency", "setting": "[2]", "value": "inactive"}, {"measurement": "Potency", "setting": "[3]", "value": "inactive"}]}
{"molecule": "N#CC(OC1OC(COC2OC(CO)C(O)C(O)C2O)C(O)C(O)C1O)c1ccccc1", "note": "(centres undefined)", "values": [{"measurement": "activation", "setting": "[1]", "value": 8.4, "unit": "%"}, {"measurement": "Potency", "setting": "[2]", "value": "inactive"}, {"measurement": "Potency", "setting": "[3]", "value": "inactive"}]}
{"molecule": "CCOc1ccc(Oc2ccc(OCc3cc(F)ccc3F)cc2)c(N)c1", "values": [{"measurement": "activation", "setting": "[1]", "value": 3.57, "unit": "%"}, {"measurement": "Potency", "setting": "[2]", "value": "inactive"}, {"measurement": "Potency", "setting": "[3]", "value": "inactive"}]}
{"molecule": "C=C1C[C@]2(O)[C@@]3(C)CCC(=O)C(C)(C)C3=C(O)C(=O)[C@@]2(C)[C@@H]2C(=O)O[C@@](C)(C(=O)OC)C(=O)[C@@]12C", "values": [{"measurement": "activation", "setting": "[1]", "value": -4.58, "unit": "%"}, {"measurement": "Potency", "setting": "[2]", "value": "inactive"}, {"measurement": "Potency", "setting": "[3]", "value": "inactive"}]}
{"molecule": "CC(O)(c1ccccc1)C(Cc1ccc(Cl)cc1)n1cncn1", "note": "(centres undefined)", "values": [{"measurement": "activation", "setting": "[1]", "value": -8.59, "unit": "%"}, {"measurement": "Potency", "setting": "[2]", "value": "inactive"}, {"measurement": "Potency", "setting": "[3]", "value": "inactive"}]}
{"molecule": "CN1C(=O)C(Cc2ccc3ccccc3c2)N=C(c2ccc(O)cc2)c2cc(Cl)ccc21", "note": "(centres undefined)", "values": [{"measurement": "activation", "setting": "[1]", "value": 10.3, "unit": "%"}, {"measurement": "Potency", "setting": "[2]", "value": "inactive"}, {"measurement": "Potency", "setting": "[3]", "value": "inactive"}]}
{"molecule": "C/C=C(\\C)C(=O)OC1CC2C(CC=C3CC(OC4CC(OC)C(OC5CC(OC)C(OC6OC(C)C(OC7OC(CO)C(O)C(O)C7O)C(OC)C6O)C(C)O5)C(C)O4)CCC32C)C2(O)CCC(C(C)=O)C12C", "note": "(centres undefined)", "values": [{"measurement": "activation", "setting": "[1]", "value": -6.25, "unit": "%"}, {"measurement": "Potency", "setting": "[2]", "value": "inactive"}, {"measurement": "Potency", "setting": "[3]", "value": "inactive"}]}
{"molecule": "C=C1C(=O)OC2/C=C(\\COO)CC/C=C(\\COC(C)=O)CC(OC(=O)C(C)CC)C12", "note": "(centres undefined)", "values": [{"measurement": "Potency", "setting": "[1]", "value": "9.28 µM (active)"}, {"measurement": "Potency", "setting": "[2]", "value": "inactive"}, {"measurement": "Potency", "setting": "[3]", "value": "inactive"}]}
{"molecule": "COC(=O)CC1CC2(C(=O)c3c(O)cccc3C2(O)C(=O)OC)C(C)O1", "note": "(centres undefined)", "values": [{"measurement": "activation", "setting": "[1]", "value": 8.4, "unit": "%"}, {"measurement": "Potency", "setting": "[2]", "value": "inactive"}, {"measurement": "Potency", "setting": "[3]", "value": "inactive"}]}
{"molecule": "Cc1sc2c(c1C)C(c1ccc(Cl)cc1)=NC(CC(=O)OC(C)(C)C)c1nnc(C)n1-2", "note": "(centres undefined)", "values": [{"measurement": "activation", "setting": "[1]", "value": 7.64, "unit": "%"}, {"measurement": "Potency", "setting": "[2]", "value": "inactive"}, {"measurement": "Potency", "setting": "[3]", "value": "inactive"}]}
{"molecule": "C[C@]12CC[C@H](O)C[C@H]1CC[C@@H]1[C@@H]2[C@H](O)C(=O)[C@]2(C)[C@@H](c3ccc(=O)oc3)CC[C@]12O", "values": [{"measurement": "Potency", "setting": "[1]", "value": "0.19 µM (active)"}, {"measurement": "Potency", "setting": "[2]", "value": "inactive"}, {"measurement": "Potency", "setting": "[3]", "value": "inactive"}]}
{"molecule": "C=C1CC[C@H]2[C@@H](/C=C(\\C)C(=O)[C@@]3(OC(C)=O)C[C@H](C)[C@H](OC(=O)c4ccccc4)[C@@H]3[C@H]1OC(C)=O)C2(C)C", "values": [{"measurement": "activation", "setting": "[1]", "value": -11.5, "unit": "%"}, {"measurement": "Potency", "setting": "[2]", "value": "inactive"}, {"measurement": "Potency", "setting": "[3]", "value": "inactive"}]}
{"molecule": "C/C=C1/CN2CC[C@]34C(=Nc5ccccc53)[C@@H]2C[C@@H]1[C@H]4C(=O)OC", "values": [{"measurement": "activation", "setting": "[1]", "value": 17.9, "unit": "%"}, {"measurement": "Potency", "setting": "[2]", "value": "inactive"}, {"measurement": "Potency", "setting": "[3]", "value": "inactive"}]}
{"molecule": "COC1=CC(=O)O[C@@H](CCc2ccccc2)C1", "values": [{"measurement": "activation", "setting": "[1]", "value": -13.4, "unit": "%"}, {"measurement": "Potency", "setting": "[2]", "value": "inactive"}, {"measurement": "Potency", "setting": "[3]", "value": "inactive"}]}
{"molecule": "O=C(O)c1ccnc2cc(C(OCCN3CCCCC3)c3ccccc3Cl)[nH]c12", "note": "(centres undefined)", "values": [{"measurement": "activation", "setting": "[1]", "value": -17, "unit": "%"}, {"measurement": "Potency", "setting": "[2]", "value": "inactive"}, {"measurement": "Potency", "setting": "[3]", "value": "inactive"}]}
{"molecule": "C[C@H]1C(=O)O[C@H]2[C@H](O)[C@]34C5OC(=O)[C@]3(O[C@@H]3OC(=O)[C@H](O)C34[C@H](C(C)(C)C)[C@H]5O)C12O", "note": "(some centres undefined)", "values": [{"measurement": "activation", "setting": "[1]", "value": -12.2, "unit": "%"}, {"measurement": "Potency", "setting": "[2]", "value": "inactive"}, {"measurement": "Potency", "setting": "[3]", "value": "inactive"}]}
{"molecule": "CC(C)[C@H](NC(=O)c1nn(Cc2ccc(F)cc2)c2ccccc12)C(N)=O", "values": [{"measurement": "activation", "setting": "[1]", "value": -6.68, "unit": "%"}, {"measurement": "Potency", "setting": "[2]", "value": "inactive"}, {"measurement": "Potency", "setting": "[3]", "value": "inactive"}]}
